From PubChem BioAssay
The list is not random: actives were taken first. Their share in the collection is about 3.1%.
Wnt bcat act = activates Wnt/beta-catenin signaling in a reporter cell assay | activation, % at 9.35 µM | AID 743398 | 300,000 compounds, 1.2% hits | activator, plate reader; in the data active = activation above about 30%, passing the limit was not always enough; inconclusive = no clear call, values can overlap the other calls
C2C12 statin = suppressors of simvastatin-induced myotoxicity in C2C12 myotubes. ATP luminescence, 48 h; scaled: DMSO 0, geranylgeraniol control 100. rescue of ATP level, % at 7.49 µM. 330,000 compounds, 0.78% hits. AID 602340;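 active = mean ATP rescue above about 67%, or every replicate alone reaching that limit, limit read from the data, passing the limit was not always enough; inconclusive = no clear call, values can overlap the other calls; inactive = mean under the limit and some replicate under it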;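 also: myotubes were challenged with 10 µM simvastatin during compound exposure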
Rtt109 HAT inh = C. albicans Rtt109 histone acetyltransferase inhibition; Q5AAJ8; purified Rtt109/Vps75, ThioGlo CoA-SH fluorescence, 4 h; inhibition, % at 34.9 µM; 330,000 compounds, 0.16% hits; AID 540336;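 active = inhibition of at least 50% in every replicate; inconclusive = best replicate reaches 50% inhibition but some replicates fall short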
Target sequence (Q5AAJ8 whole entry, looked up): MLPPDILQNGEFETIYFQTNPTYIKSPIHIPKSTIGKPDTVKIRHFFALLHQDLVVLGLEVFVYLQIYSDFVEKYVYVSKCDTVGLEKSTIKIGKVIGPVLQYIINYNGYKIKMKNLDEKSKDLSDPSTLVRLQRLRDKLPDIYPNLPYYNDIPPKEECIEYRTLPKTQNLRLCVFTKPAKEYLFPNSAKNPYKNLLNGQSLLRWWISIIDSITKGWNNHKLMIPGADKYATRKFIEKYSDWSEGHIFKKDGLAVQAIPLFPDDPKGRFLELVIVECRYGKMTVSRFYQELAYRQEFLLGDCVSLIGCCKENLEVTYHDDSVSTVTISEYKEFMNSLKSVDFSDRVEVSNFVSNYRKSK
MITF act = MITF TRPM1 promoter activation in melanoma cells | SK-MEL-5 TRPM1-promoter luciferase, 24 h; % of positive control, neutral wells = 0 | activation, % at 12.5 µM | 300,000 compounds, 0.75% hits | AID 588334;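 active = mean activation of at least 80% with every replicate also reaching 80%; inconclusive = mean reaches 80% but some replicate falls short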
esBAF inh = inhibitors of esBAF chromatin remodeling in mouse ES cells; Bmi1-luciferase knock-in reporter, 24 h; 100% = twice the neutral-well signal; reporter increase, % at 12.5 µM; AID 602393; 350,000 compounds, 2% hits; in the data active = activation above about 40%; inconclusive = no clear call, values can overlap the other calls;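 also: a rise in the Bmi1 reporter signal indicates esBAF inhibition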
Hits are given with their value.

What do the screens show for `C[C@H](CO)N1C[C@H](C)[C@@H](CN(C)S(=O)(=O)c2ccccc2)Oc2ccc(NC(=O)Cc3cn(C)c4ccccc34)cc2C1=O`?
C2C12 statin: inactive; esBAF inh: inactive

How did Cc1ccc(-c2ccc3c(c2)O[C@@H](CN(C)CC2CCCC2)[C@H](C)CN([C@@H](C)CO)S3(=O)=O)cc1 do in these assays?
C2C12 statin: inactive; esBAF inh: inactive

What do the screens show for `C[C@H]1CN([C@@H](C)CO)C(=O)c2cc(-c3ccccc3F)cnc2O[C@H]1CN(C)C(=O)C1CC1`?
C2C12 statin: inactive

Results for CCOC(=O)c1cc(C(=O)Nc2ccc(C)c(F)c2)nn1C ?
C2C12 statin: inactive; Rtt109 HAT inh: inactive; MITF act: inconclusive; esBAF inh: 42

What do the screens show for `COCC#Cc1ccc2c(c1)O[C@@H](CN(C)C(=O)CN(C)C)[C@H](C)CN([C@@H](C)CO)S2(=O)=O`?
C2C12 statin: inactive; esBAF inh: inactive

How did C[C@H]1CN([C@@H](C)CO)C(=O)c2cc(NC(=O)c3ccncc3)ccc2O[C@@H]1CN(C)C(=O)Nc1cccc2ccccc12 do in these assays?
C2C12 statin: inactive; esBAF inh: inactive

How did COc1ccc(C(=O)NNC(=O)c2cccc3ccccc23)cc1 do in these assays?
Wnt bcat act: inactive; C2C12 statin: inactive; Rtt109 HAT inh: inactive; MITF act: inactive; esBAF inh: 54

How did O=C(C[C@H]1C[C@@H]2c3cc(NC(=O)Nc4ccccc4)ccc3O[C@@H]2[C@H](CO)O1)NCC(F)(F)F do in these assays?
C2C12 statin: inactive; esBAF inh: inactive

Results for Cc1ccc(OC(=O)COc2ccccc2C)c(-n2nc3ccccc3n2)c1 ?
Wnt bcat act: inactive; C2C12 statin: inactive; Rtt109 HAT inh: inactive; MITF act: inactive; esBAF inh: inactive

How did CCC1([N+](=O)[O-])COC(C=Cc2ccccc2)OC1 (stereo not given) do in these assays?
Wnt bcat act: inactive; C2C12 statin: inactive; Rtt109 HAT inh: inactive; MITF act: inactive; esBAF inh: 54

How did COCC1CCN(C(=O)c2cc(COc3ccc(F)cc3F)on2)C1 (stereo not given) do in these assays?
Wnt bcat act: inactive; C2C12 statin: inactive; Rtt109 HAT inh: inactive; MITF act: inactive; esBAF inh: inactive

Results for COc1cccc(/C=N/NC(=O)CN(C)S(=O)(=O)c2ccccc2)c1OC ?
Wnt bcat act: inactive; C2C12 statin: inactive; Rtt109 HAT inh: inactive; MITF act: inactive; esBAF inh: 55.9

What do the screens show for `COC(=O)c1ccc2c(C)c(C3(O)CCCCC3)[nH]c2c1`?
Wnt bcat act: inactive; C2C12 statin: inactive; Rtt109 HAT inh: inactive; MITF act: inactive; esBAF inh: 66.2

How did N#Cc1ccccc1OCC(=O)NC(=O)NCc1ccccc1 do in these assays?
Wnt bcat act: inactive; Rtt109 HAT inh: inactive; MITF act: inactive

What do the screens show for `O=C(O)c1ccc(NNC(=S)Nc2cc(C(F)(F)F)ccc2Cl)cc1`?
Wnt bcat act: inactive; C2C12 statin: inactive; Rtt109 HAT inh: inactive; esBAF inh: 54.4

Results for C[C@H]1CN([C@@H](C)CO)C(=O)c2cc(NS(=O)(=O)c3cn(C)cn3)ccc2O[C@@H]1CN(C)Cc1ccccc1 ?
C2C12 statin: inactive; esBAF inh: inactive

Results for Cc1cccc(/C=N/NC(=O)c2ccc(Br)cc2)c1 ?
C2C12 statin: inactive; Rtt109 HAT inh: inactive; MITF act: inactive; esBAF inh: 58.8

Results for CCNC(=O)C[C@H]1CC[C@@H]2[C@@H](COc3ccc(NC(=O)Nc4cccc(F)c4)cc3C(=O)N2C)O1 ?
C2C12 statin: inactive; esBAF inh: inactive

How did COc1ccccc1S(=O)(=O)N[C@@H]1CC[C@H](CCNC(=O)C2CC2)O[C@H]1CO do in these assays?
C2C12 statin: inactive; esBAF inh: inactive

How did COc1ccc(S(=O)(=O)N(C)C[C@@H]2Oc3c(NC(=O)Nc4ccccc4)cccc3C(=O)N([C@H](C)CO)C[C@@H]2C)cc1 do in these assays?
C2C12 statin: inactive; esBAF inh: inactive

Results for C[C@@H]1CN([C@H](C)CO)C(=O)c2cc(NC(=O)Nc3ccc(F)cc3)ccc2O[C@@H](C)CCCCO[C@H]1CN(C)Cc1ccc(C(F)(F)F)cc1 ?
esBAF inh: inactive

What do the screens show for `Fc1ccc(-c2csc(N3CCSCC3)n2)cc1`?
Wnt bcat act: inactive; C2C12 statin: inactive; Rtt109 HAT inh: inactive; MITF act: inactive; esBAF inh: 46.3

Results for CCCC(=O)N1CCCC(C(=O)c2cccc(OC(C)C)c2)C1 (stereo not given) ?
Wnt bcat act: inactive; C2C12 statin: inactive; Rtt109 HAT inh: inactive; esBAF inh: 53.9

Results for Cc1ccc(-n2nnc(-c3ccnc4ccccc34)n2)cc1 ?
Wnt bcat act: 40; C2C12 statin: inactive; Rtt109 HAT inh: inactive; MITF act: 94; esBAF inh: 69

How did C[C@H](CO)N1C[C@H](C)[C@@H](CN(C)Cc2ccccc2)Oc2ccc(NS(=O)(=O)c3ccccc3)cc2C1=O do in these assays?
C2C12 statin: inactive; esBAF inh: inactive

How did CC(C)(C)n1ncc2c(=O)n(CC(=O)NC3CCCCC3)cnc21 do in these assays?
C2C12 statin: inactive; Rtt109 HAT inh: inactive; MITF act: inactive; esBAF inh: 44.4

How did O=C1CCC2CN3CCc4c([nH]c5ccccc45)C3CC2C1 (stereo not given) do in these assays?
Wnt bcat act: inactive; C2C12 statin: inactive; esBAF inh: inactive

What do the screens show for `Cc1noc(C)c1NC(=O)N(C)C[C@H]1OCCCC[C@@H](C)Oc2ccc(N(C)C)cc2C(=O)N([C@H](C)CO)C[C@H]1C`?
C2C12 statin: inactive; esBAF inh: inactive

What do the screens show for `O=C1c2ccccc2C(=O)N1N=Cc1ccc2c(c1)OCO2`?
Wnt bcat act: 52

How did C[C@@H]1CN([C@@H](C)CO)C(=O)c2cc(NC(=O)CCCN(C)C)ccc2O[C@@H]1CN(C)Cc1ccc(C(=O)O)cc1 do in these assays?
C2C12 statin: inactive; esBAF inh: inactive

Results for COC(=O)Cn1c2nc3ccccc3nc2c2cccc(C)c21 ?
Wnt bcat act: inactive; C2C12 statin: inactive; Rtt109 HAT inh: inactive; MITF act: inactive; esBAF inh: inactive

Results for CCCCN(CCCC)Cc1ccc(C(=O)NN)o1 ?
Wnt bcat act: 55; C2C12 statin: inactive; Rtt109 HAT inh: inactive; MITF act: inactive; esBAF inh: inactive

Results for COc1ccc(S(=O)(=O)Nc2ccc3c(c2)C(=O)N([C@H](C)CO)C[C@H](C)[C@H](CN(C)C(=O)c2ccccc2)OCCCC[C@H](C)O3)cc1 ?
C2C12 statin: inactive; esBAF inh: inactive

What do the screens show for `Cc1cccc2c1cnn2C(=O)Nc1ccc(Br)cc1F`?
Wnt bcat act: inactive; C2C12 statin: 99; Rtt109 HAT inh: inactive; MITF act: inactive; esBAF inh: inactive

What do the screens show for `COc1ccc(C2Nc3ccccc3C(=O)N2c2ccc(C)cc2)cc1Cn1nnc2ccccc21` (stereo not given)?
Wnt bcat act: inactive; C2C12 statin: inactive; MITF act: 98.0; esBAF inh: inactive

What do the screens show for `NC1=NC(=O)/C(=C/C=C/c2cccs2)S1`?
Wnt bcat act: 36; Rtt109 HAT inh: inactive; MITF act: inactive

How did CCOC(=O)c1c(C)[nH]c2c1cc(O)c1ccccc12 do in these assays?
Wnt bcat act: inactive; C2C12 statin: inactive; Rtt109 HAT inh: inactive; MITF act: inactive; esBAF inh: 62

What do the screens show for `Cn1ncc2c(Nc3ccc4ccccc4c3)ncnc21`?
Wnt bcat act: inactive; C2C12 statin: inactive; Rtt109 HAT inh: inactive; MITF act: inactive; esBAF inh: 53
